Measurements: PubChem BioAssay (NCATS)
Records with an inconclusive call do not appear. A call without a number means that no potency is given here. Activity calls are given as the source filed them. The call rests on the fitted dose curve; in most records, active means well fitted curve in the direction sought with a large enough effect; inconclusive means small, poorly fitted or top-dose-only effect, or another doubt; inactive means no such curve, though single readings can be large; an effect the other way counts as inactive or inconclusive.

Columns and labels:
[1] = Primary qHTS for inhibitors of nuclear receptor binding SET domain protein 2 (NSD2) in an isogenic RCH-ACV NSD2 p.E1099K mutant (9B) (AID 1645876); further: nearly all actives have a fitted effect of over 70% in size; further: potency means the concentration at half of the fitted maximal effect
[2] = biological target: Papain (Carica papaya) (UniProt P00784); assay: Primary qHTS assay for inhibitors of the protease papain (AID 1645873);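 further: papain turnover of Z-FR-AMC read as the AMC fluorescence gain over 10 min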
[3] = biological target: N-terminal Xaa-Pro-Lys N-methyltransferase 1 (Homo sapiens) (UniProt Q9BV86); assay: Confirmatory qHTS for Inhibitors of N-terminal methyltransferase 1 (NTMT1): MTaseGlo Assay (AID 1645874);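 further: luminescence from SAH made as NTMT1 methylates SPKRIA peptide using SAM; nearly all actives have a fitted effect of over 65% in size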
Method in brief: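 Inhibition was derived from luminescence after SAH-to-ATP conversion, scaled between no-enzyme and DMSO wells, then fitted by 4-parameter Hill. Conditions: 125 nM NTMT1, 100 uM SAM, 1 uM SPKRIA, 30 min RT.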

[4] = Primary qHTS for inhibitors of nuclear receptor binding SET domain protein 2 (NSD2) in an RCH-ACV wild type WT cells (2C) (AID 1645877); further: nearly all actives have a fitted effect of over 70% in size; further: potency means the concentration at half of the fitted maximal effect
[5] = biological target: Catechol O-methyltransferase (Homo sapiens) (UniProt P21964); assay: Confirmatory Screen for Target Class Profiling of Small Molecule Inhibitors of Methyltransferases (AID 1745852); conditions: MTase-Glo luminescence, SAH detection, recombinant enzyme; measured here: COMT max response; stronger effect = lower value
[6] = biological target: Guanidinoacetate N-methyltransferase (Homo sapiens) (UniProt Q14353); assay: as above; conditions: MTase-Glo luminescence, SAH detection, recombinant enzyme; at 57.3 µM (top of the series)
[7] = biological target: Nicotinamide N-methyltransferase (Homo sapiens) (UniProt P40261); assay: as above; conditions: MTase-Glo luminescence, SAH detection, recombinant enzyme; measured here: NNMT max response; stronger effect = lower value
[8] = biological target: Rap guanine nucleotide exchange factor 3 (Homo sapiens) (UniProt O95398); assay: Confirmatory qHTS for antagonist of cAMP-regulated guanine nucleotide exchange factor 3 (EPAC1) (AID 1645880); further: nearly all actives have a fitted effect of over 55% in size
Method in brief: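 Released BODIPY-GDP fluoresces less than Rap1-bound BODIPY-GDP; the signal is followed at 480/540 nm at 5-min intervals over 30 min, after 5 min at room temperature. Reactions contain 100 nM EPAC1, 250 nM RAP1B-BODIPY-GDP and 50 uM GDP; results are normalized to ATA and DMSO.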

[9] = biological target: Rap guanine nucleotide exchange factor 3 (Homo sapiens) (UniProt O95398); assay: Confirmatory qHTS for agonist of cAMP-regulated guanine nucleotide exchange factor 3 (EPAC1) (AID 1645881);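 further: EPAC1 catalysed release of BODIPY-GDP from Rap1B seen as fluorescence loss; nearly all actives have a fitted effect of over 75% in size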
[10] = biological target: Rap guanine nucleotide exchange factor 4 (Homo sapiens) (UniProt Q8WZA2); assay: Confirmatory qHTS for agonist of cAMP-regulated guanine nucleotide exchange factor 4 (EPAC2) (AID 1645884);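 further: nucleotide exchange releases bodipy-GDP from Rap1 and this lowers its fluorescence; nearly all actives have a fitted effect of over 65% in size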
Rap guanine nucleotide exchange factor 4 (Homo sapiens), sequence (Q8WZA2 whole entry, looked up): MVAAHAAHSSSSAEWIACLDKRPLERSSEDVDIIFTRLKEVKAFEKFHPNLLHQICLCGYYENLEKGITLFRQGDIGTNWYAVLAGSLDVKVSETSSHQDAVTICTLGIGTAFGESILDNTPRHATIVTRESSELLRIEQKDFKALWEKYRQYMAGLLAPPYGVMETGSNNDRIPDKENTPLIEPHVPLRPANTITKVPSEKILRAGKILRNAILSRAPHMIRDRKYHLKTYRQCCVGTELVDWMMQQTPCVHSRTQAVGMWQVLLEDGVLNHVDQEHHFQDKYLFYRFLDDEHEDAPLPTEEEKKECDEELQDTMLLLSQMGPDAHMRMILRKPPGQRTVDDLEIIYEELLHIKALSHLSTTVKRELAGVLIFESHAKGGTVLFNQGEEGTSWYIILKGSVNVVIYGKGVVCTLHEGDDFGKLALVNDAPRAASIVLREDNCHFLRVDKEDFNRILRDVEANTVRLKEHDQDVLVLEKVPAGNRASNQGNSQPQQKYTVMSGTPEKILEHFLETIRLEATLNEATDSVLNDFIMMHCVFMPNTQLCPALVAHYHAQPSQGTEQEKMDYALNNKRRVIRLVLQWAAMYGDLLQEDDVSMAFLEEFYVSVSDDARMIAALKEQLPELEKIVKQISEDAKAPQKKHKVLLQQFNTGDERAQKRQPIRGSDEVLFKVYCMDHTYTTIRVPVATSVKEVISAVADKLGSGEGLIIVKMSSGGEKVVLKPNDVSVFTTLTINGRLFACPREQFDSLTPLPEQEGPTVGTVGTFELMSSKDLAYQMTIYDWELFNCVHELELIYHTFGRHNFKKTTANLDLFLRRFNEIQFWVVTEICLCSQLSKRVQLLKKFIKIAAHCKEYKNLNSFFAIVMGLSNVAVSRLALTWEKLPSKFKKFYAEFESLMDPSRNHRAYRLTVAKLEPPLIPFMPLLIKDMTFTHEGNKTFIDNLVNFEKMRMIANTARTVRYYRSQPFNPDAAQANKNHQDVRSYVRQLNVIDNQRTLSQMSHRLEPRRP

Papain (Carica papaya), sequence (P00784 whole entry, looked up): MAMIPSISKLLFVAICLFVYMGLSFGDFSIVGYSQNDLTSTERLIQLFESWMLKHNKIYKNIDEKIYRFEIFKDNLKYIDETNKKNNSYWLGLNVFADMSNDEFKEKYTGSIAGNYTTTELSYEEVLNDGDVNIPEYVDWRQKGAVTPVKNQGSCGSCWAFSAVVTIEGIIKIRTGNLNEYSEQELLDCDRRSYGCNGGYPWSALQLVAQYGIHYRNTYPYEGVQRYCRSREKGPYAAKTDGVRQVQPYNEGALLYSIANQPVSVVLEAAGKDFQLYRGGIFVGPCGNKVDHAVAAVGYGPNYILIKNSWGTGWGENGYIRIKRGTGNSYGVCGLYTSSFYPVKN
Rap guanine nucleotide exchange factor 3 (Homo sapiens), sequence (O95398 whole entry, looked up): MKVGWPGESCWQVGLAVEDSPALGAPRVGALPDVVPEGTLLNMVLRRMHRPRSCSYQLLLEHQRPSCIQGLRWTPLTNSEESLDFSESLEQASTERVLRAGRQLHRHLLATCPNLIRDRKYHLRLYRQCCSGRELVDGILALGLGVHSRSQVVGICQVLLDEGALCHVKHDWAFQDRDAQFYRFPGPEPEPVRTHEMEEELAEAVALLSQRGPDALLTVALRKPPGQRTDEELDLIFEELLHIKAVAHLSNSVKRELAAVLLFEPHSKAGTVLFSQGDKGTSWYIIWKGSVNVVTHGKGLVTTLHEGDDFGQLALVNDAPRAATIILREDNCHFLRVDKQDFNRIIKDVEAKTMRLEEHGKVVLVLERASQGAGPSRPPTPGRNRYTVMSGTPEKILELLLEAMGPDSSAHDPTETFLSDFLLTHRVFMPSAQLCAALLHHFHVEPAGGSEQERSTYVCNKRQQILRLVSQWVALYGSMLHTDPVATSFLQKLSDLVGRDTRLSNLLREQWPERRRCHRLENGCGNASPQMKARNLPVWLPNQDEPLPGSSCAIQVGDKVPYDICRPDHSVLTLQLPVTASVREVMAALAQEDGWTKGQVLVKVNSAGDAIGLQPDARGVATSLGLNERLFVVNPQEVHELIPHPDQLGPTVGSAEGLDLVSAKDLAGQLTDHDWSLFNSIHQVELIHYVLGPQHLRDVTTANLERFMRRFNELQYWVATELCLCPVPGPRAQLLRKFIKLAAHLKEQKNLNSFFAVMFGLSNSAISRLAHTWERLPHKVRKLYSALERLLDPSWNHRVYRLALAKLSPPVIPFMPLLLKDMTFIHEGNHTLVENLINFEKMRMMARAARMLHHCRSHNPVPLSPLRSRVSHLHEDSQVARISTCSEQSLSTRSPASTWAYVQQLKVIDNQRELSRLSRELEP
N-terminal Xaa-Pro-Lys N-methyltransferase 1 (Homo sapiens), sequence (Q9BV86 whole entry, looked up): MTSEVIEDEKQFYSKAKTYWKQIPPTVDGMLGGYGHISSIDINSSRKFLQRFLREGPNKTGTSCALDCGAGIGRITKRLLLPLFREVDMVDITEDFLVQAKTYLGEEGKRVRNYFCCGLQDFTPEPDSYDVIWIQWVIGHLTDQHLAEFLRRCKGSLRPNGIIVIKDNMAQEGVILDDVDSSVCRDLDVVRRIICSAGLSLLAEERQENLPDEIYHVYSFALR
Catechol O-methyltransferase (Homo sapiens), sequence (P21964 whole entry, looked up): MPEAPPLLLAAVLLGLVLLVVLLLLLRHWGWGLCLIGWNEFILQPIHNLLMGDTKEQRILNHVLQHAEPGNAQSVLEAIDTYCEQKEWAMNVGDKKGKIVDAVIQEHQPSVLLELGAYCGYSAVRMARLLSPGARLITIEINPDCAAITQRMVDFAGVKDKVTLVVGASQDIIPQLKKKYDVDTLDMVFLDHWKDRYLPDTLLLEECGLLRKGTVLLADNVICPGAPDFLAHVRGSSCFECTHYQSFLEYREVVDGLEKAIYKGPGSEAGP
Nicotinamide N-methyltransferase (Homo sapiens), sequence (P40261 whole entry, looked up): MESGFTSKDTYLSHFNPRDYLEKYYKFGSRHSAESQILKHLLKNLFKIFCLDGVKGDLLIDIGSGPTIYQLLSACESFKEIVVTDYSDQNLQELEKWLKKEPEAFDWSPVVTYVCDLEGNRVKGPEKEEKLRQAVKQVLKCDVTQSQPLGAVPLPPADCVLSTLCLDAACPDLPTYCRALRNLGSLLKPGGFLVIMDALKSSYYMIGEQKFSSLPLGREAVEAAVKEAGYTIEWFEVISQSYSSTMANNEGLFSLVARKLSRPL

In the case of `CNCC(=O)c1ccc(O)c(O)c1`, the Potency [1] is reported as “inactive”.
For `CC(C)c1cccc(C(C)C)c1O`, the outcome [2] was “inactive” and the Potency [1] was “inactive”.
With `C[C@H](N)C(=O)c1ccccc1` the outcome [3] was “inactive”, the Potency [1] was “inactive” and the Potency [4] was “inactive”.
For `COc1ccc2c3c1O[C@H]1[C@H](O)CC[C@H]4[C@@H](C2)N(C)CC[C@@]341`, the Potency [1] was “inactive”.
In the case of `Clc1ccc(C(c2ccc(Cl)cc2)C(Cl)(Cl)Cl)cc1`, the Potency [1] is reported as “inactive”.
With `C=C(C)[C@H]1CN[C@H](C(=O)O)[C@H]1CC(=O)O` the outcome [2] was “inactive”, the Potency [1] was “inactive” and the Potency [4] was “inactive”.
In the case of `C[C@]12CCC(=O)C=C1CC[C@@H]1[C@@H]2CC[C@@]2(C)[C@H]1CC[C@]2(C)O`, the outcome [3] is reported as “inactive” and the Potency [1] is reported as 23.7 µM (active).
For `O=P1(N(CCCl)CCCl)NCCCO1` (configuration not stated), the outcome [2] was “inactive” and the Potency [1] was “inactive”.
With `C[C@]12CC[C@H]3[C@@H](CCC4=CC(=O)CC[C@@H]43)[C@@H]1CC[C@@H]2OC(=O)CCC1CCCCC1` the Potency [1] was 23.7 µM (active).
With `CCN[C@@H](C)Cc1cccc(C(F)(F)F)c1` the Potency [1] was “inactive”.
With `O=C(CCCN1CCC2(CC1)C(=O)NCN2c1ccccc1)c1ccc(F)cc1` the outcome [2] was “inactive”.
For `COc1ccc2c(c1OC)C(=O)O[C@H]2[C@@H]1c2cc3c(cc2CCN1C)OCO3`, the outcome [2] was “inactive”, the Potency [1] was “inactive” and the Potency [4] was “inactive”.
In the case of `CCC(C)C(C)(COC(N)=O)COC(N)=O` (configuration not stated), the Potency [1] is reported as “inactive”.
In the case of `CC(C)=CC1C(C(=O)OCN2C(=O)C3=C(CCCC3)C2=O)C1(C)C` (configuration not stated), the Potency [1] is reported as “inactive”.
For `CCN(CCO)CCn1c(Cc2ccccc2)nc2c1c(=O)n(C)c(=O)n2C`, the Potency [1] was “inactive”.
For `CN1C(=O)CCS(=O)(=O)C1c1ccc(Cl)cc1` (configuration not stated), the outcome [2] was “inactive”, the Potency [1] was “inactive” and the Potency [4] was “inactive”.
For `CC(C)N(CCC(C(N)=O)(c1ccccc1)c1ccccn1)C(C)C` (configuration not stated), the outcome [2] was “inactive”, the Potency [1] was “inactive” and the Potency [4] was “inactive”.
For `CCC1(c2ccc(N)cc2)CCC(=O)NC1=O` (configuration not stated), the outcome [2] was “inactive” and the Potency [1] was “inactive”.
With `C[C@H]1[C@@H]2Cc3ccc(O)cc3[C@@]1(C)CCN2C` the Potency [1] was “inactive”.
For `CCC(C)(C)c1ccc(O)cc1`, the Potency [1] was “inactive”.
With `C[C@]12CCC(=O)C=C1CC[C@@H]1[C@H]3CC[C@](C)(O)[C@@]3(C)CC[C@@H]12` the Potency [1] was 34.7 µM (active).
With `CC(NC(C)(C)C)C(=O)c1cccc(Cl)c1` (configuration not stated) the outcome [2] was “inactive”, the Potency [1] was “inactive” and the Potency [4] was “inactive”.
In the case of `CCCCCN(C)CCC(O)(P(=O)(O)O)P(=O)(O)O`, the outcome [2] is reported as “inactive”.
In the case of `Nc1nc(N)nc(NC2CC2)n1`, the Potency [1] is reported as “inactive”.
In the case of `c1ccc(CN2CCNCC2)cc1`, the Potency [1] is reported as “inactive”.
In the case of `NCCc1ccc(O)cc1`, the outcome [2] is reported as “inactive”, the Potency [1] is reported as “inactive” and the activity [5] is reported as -7.57%. The activity change, negative = inhibition [6] was 0.255% and the activity [7] was -9.22%.
For `Cc1ncsc1CCCl`, the outcome [2] was “inactive”, the Potency [1] was “inactive” and the Potency [4] was “inactive”.
For `COc1c2c(cc3c1OCO3)CCN(C)C2`, the Potency [1] was “inactive”.
In the case of `NC(=O)CS(=O)C(c1ccccc1)c1ccccc1` (configuration not stated), the Potency [1] is reported as “inactive”.
With `Nc1ccn(C[C@@H](CO)OCP(=O)(O)O)c(=O)n1` the activity change, negative = viability loss [1] was -0.956% [at 9.23 µM] (inactive).
For `O=c1[nH]oc2c1CCNC2`, the outcome [2] was “inactive”, the Potency [1] was “inactive” and the Potency [4] was “inactive”.
With `COP(=S)(OC)Oc1cc(Cl)c(Cl)cc1Cl` the Potency [1] was “inactive”.
For `COc1cccc([C@@]2(O)CCCC[C@@H]2CN(C)C)c1`, the Potency [1] was “inactive”.
With `CC(C)(C)NCC(O)c1ccccc1Cl` (configuration not stated) the outcome [2] was “inactive” and the Potency [1] was “inactive”.
For `NC(=O)c1cc([N+](=O)[O-])cc([N+](=O)[O-])c1`, the Potency [1] was “inactive” and the Potency [4] was “inactive”.
In the case of `CCN[C@@H](C)Cc1ccccc1`, the Potency [1] is reported as “inactive” and the Potency [4] is reported as “inactive”.
With `COC(=O)[C@@H](N)CCCN/C(N)=N/[N+](=O)[O-]` the Potency [1] was “inactive” and the Potency [4] was “inactive”.
For `CCCN(CCC)C(=O)Cc1c(-c2ccc(Cl)cc2)nc2ccc(Cl)cn12`, the Potency [1] was “inactive” and the Potency [4] was “inactive”.
With `CC(Cc1ccccc1)N(C)Cc1ccco1` (configuration not stated) the Potency [1] was “inactive” and the Potency [4] was “inactive”.
For `C[C@]12Cc3cn[nH]c3C[C@@H]1CC[C@@H]1[C@@H]2CC[C@@]2(C)[C@H]1CC[C@]2(C)O`, the Potency [4] was “inactive”.
For `COc1cc(OC)c(OC)cc1C=O`, the Potency [1] was “inactive” and the Potency [4] was “inactive”.
With `COc1cccc(C(=O)CCN[C@@H](C)[C@H](O)c2ccccc2)c1` the Potency [1] was 16.8 µM (active) and the Potency [4] was 9.44 µM (active).
With `CC(C)C[C@H](CN)CC(=O)O` the Potency [1] was “inactive” and the Potency [4] was “inactive”.
In the case of `O=C(O)CCCc1ccc(N(CCCl)CCCl)cc1`, the Potency [1] is reported as “inactive” and the Potency [4] is reported as “inactive”.
In the case of `O=C1OC(c2ccc(O)c(S(=O)(=O)O)c2)(c2ccc(O)c(S(=O)(=O)O)c2)c2c(Br)c(Br)c(Br)c(Br)c21`, the Potency [1] is reported as “inactive” and the Potency [4] is reported as “inactive”.
With `CC(=O)C1CCOC1=O` (configuration not stated) the Potency [1] was “inactive” and the Potency [4] was “inactive”.
With `CC(C)c1c(CN(C)C(C)Cc2ccccc2)n(C)n(-c2ccccc2)c1=O` (configuration not stated) the Potency [1] was “inactive” and the Potency [4] was “inactive”.
In the case of `Clc1ccccc1N1CCNCC1`, the Potency [1] is reported as “inactive” and the Potency [4] is reported as “inactive”.
For `c1ccc(N2CCNCC2)cc1`, the Potency [1] was “inactive” and the Potency [4] was “inactive”.
In the case of `C[C@]12CC[C@@H]3c4ccc(OC(=O)N(CCCl)CCCl)cc4CC[C@H]3[C@@H]1CC[C@@H]2OP(=O)(O)O`, the Potency [1] is reported as “inactive” and the Potency [4] is reported as “inactive”.
In the case of `COC(=O)C(Cl)C(=O)OC`, the Potency [1] is reported as “inactive” and the Potency [4] is reported as “inactive”.
With `O=C1c2ccccc2C(=O)C1C(=O)C(c1ccccc1)c1ccccc1` the outcome [8] was “inactive”, the outcome [9] was “inactive” and the outcome [10] was “inactive”.
For `O=[N+]([O-])O[C@H]1CO[C@H]2[C@@H]1OC[C@H]2O[N+](=O)[O-]`, the Potency [1] was “inactive” and the Potency [4] was “inactive”.
In the case of `CC(=O)NC1CCSC1=O` (configuration not stated), the Potency [1] is reported as “inactive” and the Potency [4] is reported as “inactive”.
In the case of `COP(=S)(OC)Oc1ccc(SC)c(C)c1`, the Potency [1] is reported as “inactive” and the Potency [4] is reported as “inactive”.
With `C[C@]12CC[C@@H]3c4ccc(OC(=O)N(CCCl)CCCl)cc4CC[C@H]3[C@@H]1CC[C@@H]2O` the outcome [9] was “inactive” and the outcome [10] was “inactive”.
For `c1ccc2c(c1)sc1ccccc12`, the Potency [1] was “inactive” and the Potency [4] was “inactive”.
With `CC(=O)OCC1=C(C(=O)O)N2C(=O)[C@@H](N)[C@H]2SC1` the Potency [1] was “inactive” and the Potency [4] was “inactive”.
For `CCOP(=S)(OCC)Oc1ccc2c(C)c(Cl)c(=O)oc2c1`, the Potency [1] was 7.5 µM (active) and the Potency [4] was 6.68 µM (active).
With `CCCOC(=O)c1cncn1C(C)c1ccccc1` (configuration not stated) the Potency [1] was “inactive” and the Potency [4] was “inactive”.
For `CN(C)CCc1c[nH]c2cccc(OP(=O)(O)O)c12`, the Potency [1] was “inactive” and the Potency [4] was “inactive”.
For `Oc1ccc(Cl)cc1`, the Potency [1] was “inactive” and the Potency [4] was “inactive”.
In the case of `O=C1OC(CCN2CCCCC2)OC1(c1ccccc1)c1ccccc1` (configuration not stated), the Potency [1] is reported as 8.41 µM (active) and the Potency [4] is reported as 13.3 µM (active).
For `CCC(CC)(CNC(=O)CCCO)c1cccc(OC)c1`, the Potency [1] was “inactive” and the Potency [4] was “inactive”.
In the case of `O=C(Nc1ccc(Br)cc1)c1cc(Br)cc(Br)c1O`, the Potency [1] is reported as “inactive” and the Potency [4] is reported as “inactive”.
For `CC1(C)C(C=C(Cl)Cl)C1C(=O)OC(C#N)c1cccc(Oc2ccccc2)c1` (configuration not stated), the Potency [1] was “inactive” and the Potency [4] was “inactive”.
With `CN1CCC(O)(c2ccc(F)cc2)C(C(=O)c2ccc(F)cc2)C1` (configuration not stated) the Potency [1] was “inactive” and the Potency [4] was “inactive”.
In the case of `C=CCN1C[C@H](C)N([C@H](c2ccc(C(=O)N(CC)CC)cc2)c2cccc(OC)c2)C[C@H]1C`, the Potency [1] is reported as “inactive” and the Potency [4] is reported as “inactive”.
